Compounds with a hit are over-represented: about 9.4% of the library has one in this group of screens.
NPC1 promoter act – activates the NPC1 promoter; Huh7 NPC1 promoter luciferase reporter, 24 h; Potency, µM (highest dose often 9.22 µM), for the others: at the top dose activation, actives largely listed as activators; 2.4% of 320,000 active; note: % of control where 0% means no effect; nearly all actives have a fitted effect of over 60% in size
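NPC1 promoter–luciferase Huh7 cells; 24 h compound; luminescence.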
ELG1 genotoxic – inducers of genotoxicity in HEK293T ELG1-luciferase cells | HEK293T ELG1-luciferase reporter, luminescence, 16 h | Potency, µM (highest dose often 46 µM), without a hit: at the highest dose activity change, positive = activation, usual class: activators | 1.3% of 330,000 active | AID 504466; note: % of control where 0% means no effect; nearly all actives have a fitted effect of over 60% in size
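Step 1: seed 2,000 HEK293T ELG1-luciferase cells per well. Step 2: add compound or DMSO, incubate 16 hr at 37 °C. Step 3: ONE-Glo, 30 min at room temperature, read luminescence.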
Rab9 prom act – activators of Rab9 promoter; Huh7 Rab9 promoter-luciferase reporter, luminescence, 24 h; Potency, µM (top dose mostly 9.22 µM), without a hit: at the highest dose activation, negative = inhibition, usual class: activators; 2.8% of 320,000 active; AID 485297; note: % of control where 0% means no effect; nearly all actives have a fitted effect of over 60% in size
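Measured in stably transfected Huh7 cells bearing a Rab9 promoter–luciferase construct: 24 h compound treatment at 37 °C, followed by luminescence detection.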
ELG1 repair inh – ELG1-dependent DNA repair inhibition. Potency, µM (top dose mostly 46.1 µM), for inactives: at the top dose activity change, negative = inhibition, most hits filed as inhibitors. HEK293T ELG1-luciferase reporter, luminescence, 16 h; DNA damage induced by 5-fluorouridine. AID 504467. 2.3% of 330,000 active; note: % is set by controls: 0 for no effect and ±100 for the full control effect; nearly all actives have a fitted effect of over 55% in size
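Quantitative HTS, concentration-response format. 2,000 cells/well co-treated with 5-fluorouridine and compound, 16 hr in 5% CO2 at 37 °C; ONE-Glo luminescence read after 30 min.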
FLuc counter – firefly luciferase modulation, counter-screen for miR-21 project | purified FLuc, Km substrates, luminescence inhibition | 6.9% of 360,000 active | Potency, µM (titrated, usually from 57.5 µM), for the others: at the highest dose activity change, negative = inhibition, hits mostly inhibitors | P08659;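 note: plate controls were vehicle for no effect and reference inhibitor for full effect; nearly all actives have a fitted effect of over 55% in size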
Target sequence (P08659 whole entry, looked up): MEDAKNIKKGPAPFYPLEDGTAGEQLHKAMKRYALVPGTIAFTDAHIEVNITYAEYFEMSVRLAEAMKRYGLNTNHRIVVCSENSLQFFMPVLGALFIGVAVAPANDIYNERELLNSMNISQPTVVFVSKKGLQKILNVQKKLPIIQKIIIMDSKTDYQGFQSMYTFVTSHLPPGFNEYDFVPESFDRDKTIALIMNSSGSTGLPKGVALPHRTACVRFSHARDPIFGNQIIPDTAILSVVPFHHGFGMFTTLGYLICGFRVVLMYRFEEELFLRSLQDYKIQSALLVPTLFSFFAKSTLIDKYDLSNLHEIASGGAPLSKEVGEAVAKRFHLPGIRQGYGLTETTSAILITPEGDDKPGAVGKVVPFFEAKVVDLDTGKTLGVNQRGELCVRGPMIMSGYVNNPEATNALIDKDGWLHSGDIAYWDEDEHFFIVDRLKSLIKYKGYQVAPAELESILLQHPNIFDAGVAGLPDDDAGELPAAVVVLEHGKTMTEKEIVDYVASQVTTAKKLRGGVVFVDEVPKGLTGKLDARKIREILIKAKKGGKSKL
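Purified P. pyralis luciferase (10nM final) with 10uM D-luciferin and 10uM ATP (Km levels) in 50mM Tris acetate pH 7.5, 10mM Mg acetate, 0.01% Tween-20, 0.05% BSA; qHTS 6-point titration, ~60 µM downward; luminescence read.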
SMN2 splice enh – increases expression of the SMN2 splice variant; 2.8% of 210,000 active; AID 1458; Potency, µM (series often up to 46.1 µM), without a hit: at the highest dose activity change, positive = activation, usual class: activators; HEK293 SMN2-luciferase splicing reporter, luminescence, 30-36 h; note: % of control where 0% means no effect; nearly all actives have a fitted effect of over 55% in size
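HEK293 cells carry an SMN2 […]–luciferase reporter in which exon 7 inclusion puts luciferase in frame. Cells were plated 10-12 h before compound addition, then incubated 30-36 h at 37C. ONE-Glo luminescence was read; sodium butyrate at 4.5 mM final served as control.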
* = called active by the depositor; ? = inconclusive; / = no result shown; [ ] = dose if it differs, or a comment. Calls come from the whole dose curve; as a rule, active = well fitted curve in the direction sought with a large enough effect; inconclusive = small, poorly fitted or top-dose-only effect, or another doubt; inactive = no such curve, though single readings can be large; an effect the other way counts as inactive or inconclusive. Potency is the fitted concentration of half-maximal effect.

SMILES	NPC1 promoter act	ELG1 genotoxic	Rab9 prom act	ELG1 repair inh	FLuc counter	SMN2 splice enh
c1ccc(-c2csc(Nc3ncccn3)n2)cc1	0.63µM*	1.3µM*	0.35µM*	?	0.6µM*	2.5µM*
Cc1ccc(C)c(N2CCN(C(=O)CCCn3c(=S)[nH]c4cc5c(cc4c3=O)OCO5)CC2)c1	-6%	-27%	-3%	9.2µM*	2%	-47%
COc1ccccc1NC(=O)C1=C(C)Nc2c(C(=O)Nc3ccc(F)cc3)cnn2C1c1ccc(Cl)cc1 (stereo not drawn)	/	/	/	/	-11%	/
c1ccc(Oc2nc(-c3ccccn3)nc3ccccc23)cc1	1%	-17%	-5%	?	-15%	/
Cc1cc(Br)ccc1OCC(=O)NNC(=O)c1cnccn1	-1%	-4%	1%	-9%	17µM*	-4%
CCOc1ccc(C2c3c(oc4ccc(C)cc4c3=O)C(=O)N2CCCN2CCOCC2)cc1 (stereo not drawn)	/	/	/	/	3%	/
CC(C)C(NC(=O)C1CCCCC1)C(=O)Nc1ccc2c(c1)OCCO2 (stereo not drawn)	1.1µM*	?	2µM*	?	6µM*	36%
COc1cccc2sc3cc(C#Cc4ccccn4)ccc3c(=O)c12	/	8%	/	?	/	/
O=C(NCCc1ccccc1)NC1CCCCC1	1.1µM*	?	0.56µM*	?	11µM*	11µM*
O=C(/C=C/Nc1cccc(C(F)(F)F)c1)c1ccc(Oc2ncccn2)cc1	?	0%	?	23%	12µM*	-10%
CCCn1c(C)cc(/C=C(\C#N)C(=O)OCC(=O)NC(=O)NCC)c1C	0%	3%	-7%	6%	12µM*	6%
Cc1cc(OCC(=O)Nc2ccc(Br)cc2)cc2c1C(=O)CC(C)(C)O2	-7%	-8%	-6%	15µM*	-13%	/
CCC(=O)N(C1=C(NC)C(=O)c2ccccc2C1=O)C(C)C	-43%	-16%	-23%	?	6%	-113%
O=C(Nc1ccccc1)c1cc(-c2ccccc2Cl)no1	?	?	23%	?	0.76µM*	?
Cc1ccccc1/C=N/Nc1ncnc2nc[nH]c12	?	?	?	?	15µM*	/
Cc1c(C)n(CCc2ccccc2)c2ncnc(NN)c12	-26%	-3%	-14%	?	-15%	/
COc1ccc(/C(N)=N/OC(=O)CN(C)S(=O)(=O)c2ccccc2)cc1	-1%	-8%	-2%	-14%	-19%	1%
COc1cc(OC)c(C(=O)Nc2cccc(C(C)=O)c2)cc1OC	18%	?	?	11%	13µM*	-12%
COc1ccc2c(c1)CCc1cc(C(=O)O)sc1-2	-2%	0%	2%	14%	?	/
COc1cc(/C=N/NC(=O)c2cccc(C(=O)N/N=C/c3ccc(O)c(OC)c3)n2)ccc1O	-7%	0%	-5%[1.84 µM]	-4%	0.85µM*	/
O=c1oc(/C=C/c2ccccc2)nc2sc3c(c12)CCC3	21%	14µM*	?	?	0.95µM*	11µM*
C(=N\c1nc2ccccc2n1CCN1CCCCC1)/c1cccs1	-3%	4%	-6%	-25%	5%	-12%
Nc1nc(CSC(=S)N2CCOCC2)nc(Nc2ccc(F)cc2)n1	26%	?	?	?	?	14µM*
CCn1cc(C=C2C(=O)c3ccccc3C2=O)c2ccccc21	1%	?	-2%	?	6µM*	10%
CCOC(=O)N/N=C/c1ccc(N(CC)CC)cc1O	-11%	?	-2%	?	24µM*	?
SMILES	NPC1 promoter act	ELG1 genotoxic	Rab9 prom act	ELG1 repair inh	FLuc counter	SMN2 splice enh
C[C@@]12CC[C@@H]3[C@@H](CC[C@H]4C[C@@H](O)CC[C@]43C)[C@H]1CC[C@@H]2c1cc(C(F)(F)F)n[nH]1	/	/	/	/	/	-8%[9.22 µM]
COc1ccc(OC)c(C2CC(=O)N(c3cccc(C)c3)C3=C2C(=O)OC3)c1 (stereo not drawn)	/	/	/	/	-4%	11%
O=C(Nc1ccc(N2CCOCC2)c(S(=O)(=O)Nc2cc(Cl)ccc2Cl)c1)c1cccnc1	0%	0%	-11%	-29%	-1%	/
Cc1ccc(Cl)cc1N1CCN(C(=O)CN(C2CCCCC2)S(C)(=O)=O)CC1	-7%	-5%	-13%	18µM*	6%	-92%
COc1cccc(C(=O)Nc2ccncc2)c1	-2%	-5%	3%	-5%	-8%	/
Cc1c(C(=O)Nc2cccc(C(F)(F)F)c2)sc2nc[nH]c(=O)c12	/	/	/	/	-3%	/
CCOC(=O)c1ccccc1NC(=O)CSc1nccn1Cc1ccco1	/	/	/	/	3%	/
O=C(Nc1ccnn1C1CCN(Cc2ccccc2)CC1)C1CCCC1	-5%	1%	5%	9%	2%	/
COc1ccc(-c2sc3ccc(N4CCOCC4)cc3c2C#CCO)cc1	/	-4%	/	5.2µM*	/	/
Cc1ccccc1-n1c(C)cc(/C=N/Nc2ccc([N+](=O)[O-])cn2)c1C	?	?	?	?	?	23%
CN(C)/C=C(/C#N)C(=O)c1cccc(Oc2ccc(C(C)(C)C)cc2)c1	0%	-1%	-3%	?	15µM*	-23%
O=C(Nc1ccccc1)c1cccc(N2CCCC2=O)c1	?	10µM*	?	?	?	?
FC(F)(F)COc1nc(N2CCOCC2)nc(N(c2ccccc2)c2ccccc2)n1	-5%	-17%	-9%	?	0%	-26%
CCOC(=O)c1csc(NC(=O)c2ccc(OCC)cc2)n1	11%	-6%	?	?	6.7µM*	-39%
Cn1c(C(=O)NC2CCCCC2)cc2sccc21	?	?	4µM*	?	17µM*	/
CCOC(=O)c1sc(NC(=O)c2ccc(Cl)s2)cc1C	?	2.3µM*	1µM*	?	0.6µM*	7.9µM*
COc1ccc(C(C)=O)cc1COc1cc(C)c(Cl)c(C)c1	-1%	-1%	-9%	-13%	0%	/
Cc1ccccc1N1CCN(CC(=O)Nc2ccccc2C(=O)NC2CC2)CC1	-2%	-11%	-7%	21µM*	/	/
COc1cccc(NC(=O)C(=O)NCC(c2cccnc2)N2CCN(c3ccccc3)CC2)c1 (stereo not drawn)	/	/	/	/	-11%	/
CC(=O)Nc1ccc(C(=O)COC(=O)c2cccs2)c(F)c1	2.8µM*	?	3.5µM*	?	3.4µM*	/
COC(=O)c1ccc(C(=O)NC(=S)Nc2nc3c(s2)CCCC3)cc1	4µM*	11%	?	?	15µM*	?
O=C1C2CC=CCC2C(=O)N1Cc1nnc(-c2ccc(Cl)cc2)o1 (stereo not drawn)	12%	?	?	?	19µM*	24%

Screening results: PubChem BioAssay, National Center for Advancing Translational Sciences (NCATS)
